# From PubChem
# TROY NFkB inh: inhibitors of TROY-dependent NF-kB signaling | Q293 LMP1-TROYcd NF-kB luciferase reporter, 4 h | inhibition, % at 10 µM | 360,000 tested, 0.98% active | AID 1347056;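 active means compounds whose plate-normalised and pattern-corrected inhibition of the luciferase reporter signal at the single screening dose is 50% or more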
# HSP90 refold inh: inhibitors of HSP90 luciferase refolding in rabbit reticulocyte lysate; luciferase refolding luminescence, 3 h; inhibition, % at 5.6 µM; 290,000 tested, 0.91% active; AID 1789;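 active means inhibition above the screen-wide mean plus 3 SD, computed separately per campaign, cut at about 16% in these data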;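 further: 0% = DMSO wells and 100% = 60 µM geldanamycin wells; inhibitors lower the luminescence because luciferase stays unfolded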
# Platelet DG rel: modulates dense granule release in human platelets; human platelet-rich plasma, SFLLRN dense granule ATP release, luminescence; inhibition, %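 (compounds screened at 7.5 µM in platelet-rich plasma)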; 300,000 tested, 0.22% active;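 active means mean replicate score, as percent of positive control, at or above 50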
# C8 TRAIL sens: sensitizes caspase-8 expressing cells to TRAIL | inhibition (viability loss, TRAIL sensitization), % at 10 µM | 360,000 tested, 1% active | NB7+C8 cells + TRAIL, ATPlite viability luminescence;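 active means compounds causing at least 50% loss of cell viability in the single-dose screen, relative to plate controls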
# TWEAK-Fn14 inh: blocks TWEAK-Fn14 interaction in a reporter cell assay; AID 1159606; TWEAK-stimulated Fn14 reporter cells, luciferase luminescence, 8 h; 360,000 tested, 2% active; inhibition, % at 10 µM; in the data active means inhibition above about 50%
# PPC-1+TRAIL kill: PPC-1 cancer cell killing with TRAIL present. AID 1443. cell killing (% activity), % at 4 µM or 5 µM. 220,000 tested, 0.41% active. PPC-1 cells + TRAIL, ATPLite viability luminescence;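 active means cell killing above 50% in the first pass at 4 µM, then a duplicate retest at 5 µM averaging 50% or more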;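 further: plate controls were cells with TRAIL plus DMSO for no effect and medium-only wells lacking cells for full effect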
# Numbers without * were called inactive; · = no result shown; ! = not active in a repeat. Sampled rows, rich in hits. Any-hit rate of the full collection: about 3.5%.
SMILES,TROY NFkB inh,HSP90 refold inh,Platelet DG rel,C8 TRAIL sens,TWEAK-Fn14 inh,PPC-1+TRAIL kill
O=C(CNC(=O)Cc1ccccc1)NCC(=O)N1CCCCC1,-8,6,-1,-12,14,·
COc1ccccc1NC(=O)C1=C(C)NC(SCC(=O)c2ccccc2)=C(C#N)C1c1ccco1 (stereo not given),33,1,-22,9,56*,22
O=C(COc1ccc(Cl)cc1Cl)OCC(=O)N1CCCc2ccccc21,9,3,6,-6,-4,7
CCOC(=O)Cc1csc(NC(=S)NC(=O)c2ccc(Cl)cc2)n1,27,5,4,51*,0,18
COc1cc(OC)cc(C(=O)Nc2ccc3c(c2)OCCO3)c1,-42,-1,47,51*,-21,·
CC1(C(=O)Nc2cccc(Oc3ccccc3)c2)CCN1Cc1cc2ccccc2o1 (stereo not given),-2,·,·,4,2,·
COc1cccc(CC2CC(=O)N(c3ccc4c(C)cc(=O)oc4c3)C2=O)c1 (stereo not given),-12,-3,0,-4,-1,0
Cc1csc(N=Nc2ccc(N(C)C)cc2)[n+]1[O-],75*,·,·,81*,86*,·
COc1cc2c(cc1OC)-c1cc(Nc3ccccc3Br)nc(=O)n1CC2,19,-1,94*,-2,-11,·
Cc1[nH]c2ccccc2c1C1=NNC(=Nc2ccc(F)cc2)SC1,25,-2,6,3,55*,9
CC(C)C[C@@H](CNCC(=O)[C@H](CC(=O)O)NC(=O)c1[nH]cnc1C(=O)N[C@H](CN)CC(C)C)NC(=O)c1nc[nH]c1C(=O)N[C@@H](Cc1ccccc1)C(=O)O,-6,·,·,0,3,·
O=C(NC(=S)Nc1ccc(N2CCOCC2)cc1)c1ccc2c(c1)OCCO2,60*,0,-9,25,51*,25
Cc1ccc(-c2nc(-c3cccnc3)no2)c(C)c1,-25,-3,0,37,20,38
Cc1cc(S(=O)(=O)Nc2ccc(C(=O)NCCCN3CCCC3=O)cc2)ccc1F,6,·,2,-9,10,·
COC(=O)[C@]12CCCCC=C1N(Cc1ccc3c(c1)OCO3)C(=O)[C@H](CC(=O)NCCC(C)C)C2,·,·,·,5,·,·
O=C(NC(=S)Nc1cc(-c2nc3ccccc3[nH]2)ccc1Cl)c1ccc2c(c1)OCO2,53*,-4,12,17,87*,6
O=C(OCC(=O)N1CCCC1=O)c1ccc(F)c(S(=O)(=O)N2CCOCC2)c1,11,1,-6,-14,-7,·
COc1ccc(C(C(=O)NC2CCCCC2)N(Cc2cccs2)C(=O)Cc2c[nH]c3ccccc23)cc1 (stereo not given),30,2,9,10,65*,-6
COc1ccc(-c2nc(N)c(C#N)c(-c3cccnc3)c2C)cc1,20,-7,7,-21,2,-3
C=CCN=c1scc(-c2ccccc2)n1/N=C/c1ccccn1,-6,4,1,53*!,-2,30
S=C(NCCCN1CCOCC1)N1CCN(c2cccc(Cl)c2)CC1,-1,0,4,15,8,·
C=CCC[C@@H](Cc1ccc(F)cc1)C(=O)OC[C@@H](NC(=O)[C@H](CC=C)CC(=O)N(CCO)Cc1ccccc1)c1ccccc1,13,·,·,8,56*,·
O=C(CCCN1C(=O)/C(=C/c2ccccc2Cl)SC1=S)NNC(=O)c1cccnc1,77*,5,-5,12,87*,12
CC(=O)c1c(C)[nH]c(C(=O)OCC(=O)Nc2ccc(C)cc2[N+](=O)[O-])c1C,41,1,-3,36,63*,9
C=CC[C@@H](CC(=O)N(CCO)Cc1ccccc1)C(=O)N[C@@H](COC(=O)[C@@H](CC=C)Cc1ccc(F)cc1)Cc1ccccc1,42,·,·,24,58*,·
SMILES,TROY NFkB inh,HSP90 refold inh,Platelet DG rel,C8 TRAIL sens,TWEAK-Fn14 inh,PPC-1+TRAIL kill
Cc1nn(S(=O)(=O)c2cccs2)c(C)c1Sc1ccccc1,·,1,·,·,·,-2
CCN(CC)CCNC(=O)CNC(=O)c1nn(-c2ccc(OC)c(OC)c2)c(=O)c2ccccc12,-1,3,-8,4,4,·
COCCCn1c(SCC(=O)Nc2ccc3c(c2)OCCO3)nnc1-c1ccoc1C,16,-3,4,-4,64*,-14
Cc1ccc(OCC(=O)N(C)CC(=O)N(CC(C)C)c2c(N)n(CC(C)C)c(=O)[nH]c2=O)c(C)c1,-2,·,1,-10,15,·
Cc1nc(CCNC(=O)CC2C(=O)NCCN2Cc2ccc(F)cc2)sc1C (stereo not given),-27,-4,1,-9,10,6
O=C(NC(NC(=S)Nc1c(Cl)cccc1Cl)C(Cl)(Cl)Cl)c1cccc([N+](=O)[O-])c1 (stereo not given),45,6,-9,12,60*,7
CNC[C@@H](CC1CCCCC1)NC[C@H](CC(C)C)NCCc1cccc(C(F)(F)F)c1,12,-1,0,92*,-101,·
CCOc1ccccc1OCCCC(=O)NNC(=O)c1nn(C)c(=O)c2ccccc12,-8,·,·,-4,-13,·
Cc1nnc(NC(=O)C2COc3ccccc3O2)s1 (stereo not given),-18,1,-1,-10,-3,-2
COC(=O)[C@H]1C[C@H](C(=O)O)[C@@H](C)C1(C)C,-11,·,·,-1,6,·
Cc1nc2ccccc2nc1SCC(=O)c1ccccc1,43,4,-3,14,60*,15
CC(C)(C)n1nnnc1C(c1ccccc1)N1CCN(c2ccc(C(F)(F)F)cn2)CC1 (stereo not given),0,·,·,9,2,·
O=C(C[C@H]1C/C=C\C[C@H](NC(=O)OCC2c3ccccc3-c3ccccc32)C(=O)OC[C@H](Cc2ccccc2)NC1=O)N[C@H](CO)Cc1ccccc1,-11,·,·,64*,-17,·
CC(=O)c1sc2nc(C)cc(C)c2c1N,1,-2,1,-1,0,-7
O=C(CN1C(=O)CC(c2ccco2)Sc2ccccc21)NCC1CCCO1 (stereo not given),-6,0,-8,7,7,5
CCn1c(SCC(=O)Nc2ccc3c(c2)OCCO3)nnc1-c1cccnc1,0,0,-12,-2,45,·
Cc1ccccc1S(=O)(=O)NC(=O)C1(C)CCN1C(=O)CC(c1ccccc1)c1ccccc1 (stereo not given),7,·,·,-1,1,·
CCC(=O)c1ccc(OCC(=O)OCC(=O)N2CCCc3ccccc32)cc1,1,·,-3,88*,-2,·
Cc1cccc(Nc2nc(N)nc(CCl)n2)c1,0,12,3,90*,-8,14
COc1ccccc1OCCn1cc(C(=O)C(C)C)c2ccccc21,21,-1,5,3,-9,·
COCCN(CCOC)S(=O)(=O)c1ccc(C(=O)Nc2nnc(C3CC3)o2)cc1,-10,-3,-7,0,67*,4
COc1cccc(/C=C2/Sc3ccc(C(=O)NCCN4CCCCCC4)cc3NC2=O)c1,2,1,-3,75*,-18,·
